We go through 40 compounds from PubChem BioAssay (EPA / NIEHS).

“And” between values parts separate entries of the source, which are not always exact repeats. Equal values may be shown once. The source made the active and inactive calls. The calls were made as follows: active = hit-call score of the fitted dose curve at least 0.9, where 1 is the maximum; inactive = score below 0.9.

Read-out in this assay: Urokinase-type plasminogen activator receptor (uPAR), PLAUR (gene 5329)
Put plainly: BSK_4H_uPAR: BioMAP Diversity Plus: 4H Assay for Urokinase-type plasminogen activator receptor (uPAR) Biomarker Activity (AID 2283030). Particulars: primary human endothelial cells (HUVEC); actives raise or lower the signal. The method, then: BSK_4H is a cell-based, multiplexed-readout assay that uses umbilical vein endothelium, a human vascular primary cell, with measurements taken at 24 hours after chemical dosing in a 96-well plate.BSK_4HAR is an assay component measured in the BSK_4H assay. It measures uPAR antibody related to regulation of gene expression using ELISA technology.Data from the assay component BSK_4HAR was analyzed into 1 assay endpoint. This assay endpoint, BSK_4HAR, was analyzed with bidirectional fitting relative to DMSO as the negative control and baseline of activity. Using a type of binding reporter, gain or loss-of-signal activity can be used to understand changes in the signaling as they relate to the gene PLAUR. Furthermore, this assay endpoint can be referred to as a primary readout, because this assay has produced multiple assay endpoints where this one serves a signaling function. To generalize the intended target to other relatable targets, this assay endpoint is annotated to the cytokine intended target family, where the subfamily is plasmogen activator.
The levels of cell surface (or secreted, indicated by the prefix "s") biomarker endpoints were measured by ELISA. Overt cytotoxicity to cells in confluent adherent cultures (all systems other than the BT system) was assessed by measuring total protein levels using sulforhodamine B (SRB) staining in parallel cultures at the time of biomarker measurements, indicated as SRB endpoints. For proliferation assays for adherent cell types, individual cell types are cultured at sub-confluence and relative cell numbers quantified by SRB staining at time points optimized for each system (48 h: 3C and CASM3C systems; 72 h: BT and HDF3CGF systems; 96 h: SAg system). SRB was performed by staining cells with 0.1% SRB after fixation with 10% TCA and reading wells at 560 nm.Viability and proliferation of PBMC (T cells) was quantified by Alamar Blue reduction for the SAg and BT systems. For PBMC viability (referred to as PBMC Cytotoxicity within the assay endpoint names), cells were plated (75,000/well in a 96-well plate) and then chemical samples added for 1 h before addition of activators, SEB and TSST-1 (20 ng/mL final concentration each). Cells were incubated for 90 h. Then, Alamar Blue (20 uL/well) (Invitrogen, Cat DAL1100) was added for 6 h, and the plates were read with a fluorescence microplate reader at 546/580 nm (excitation/emission). For PBMC proliferation, cells were plated and activated as above but incubated for only 16 h prior to addition of Alamar Blue. Plates were read after 6 h.
On to `CCCCCC1=CCCC1=O`, for which the result was inactive.
With `c1ccc2sc(SSN3CCOCC3)nc2c1`, the half-maximal activity concentration (AC50) (commonly the concentration giving half of the maximal activity seen) was 6.7 µM (active).
For `COc1ccc(C(=O)c2ccccc2)c(O)c1`, the outcome was inactive.
The same measure, in the same setting: next, `COC(OC)(C(=O)c1ccccc1)c1ccccc1`: “inactive”.
Take `C=CCCCCCCCCC=O`: the result was inactive.
Regarding `c1ccc(Nc2cccc3ccccc23)cc1`, the AC50 was 35.4 µM (active) and 35.1 µM (active).
Same read-out and setting: next, `CCCCCCCCC(CO)CCCCCC` (stereo not given): 2.51 µM (active).
On to `CC=C(C)C(C)=O`, for which the outcome was inactive.
Still for that read-out and setting: the same measure for `C=CC(=O)NC(C)(C)C`: “inactive”.
In the case of `CCCCCCCCCCCC(=O)N(C)CC(=O)O`, the half-maximal activity concentration (AC50) was 19.5 µM (active) and 13.4 µM (active).
Regarding `O=C(Cl)c1c(Cl)c(Cl)c(C(=O)Cl)c(Cl)c1Cl`, the result was inactive.
The same measure, in the same setting: next, `Fc1ccc(Br)cc1`: “inactive”.
With `C=CC(=O)OCCCCCCOC(=O)C=C`, the AC50 was 20 µM (active).
In the case of `CC=C(C)C=CC=C(C)C`, the outcome was inactive.
`C=CC(=O)NCOCCCC`: the outcome was inactive.
On to `C[N+](C)(C)CCCNS(=O)(=O)C(F)(F)C(F)(F)C(F)(F)C(F)(F)C(F)(F)C(F)(F)C(F)(F)C(F)(F)F`, for which the result was inactive.
On the same count and under the same terms, the same measure for `O=C(O)C(F)(F)C(F)(F)C(F)(F)C(F)(F)C(=O)O`: “inactive”.
As to `O=C1CCCCCCCCCCC1`, the result was inactive.
As to `Nc1ccc(C(=O)O)cc1`, the outcome was inactive.
Regarding `Oc1ccc(/C=C/c2cc(O)cc(O)c2)cc1`, the AC50 was 1.24 µM (active).
For the compound `Oc1ccccc1Cc1ccccc1O`, the outcome was inactive.
Same read-out and setting: next, `CCC1(C)C(=O)N(Cl)C(=O)N1Cl` (stereo not given): “inactive”.
For `CC(CCC(=O)O)(c1ccc(O)cc1)c1ccc(O)cc1`, the outcome was inactive.
Same read-out and setting: next, `C=CC(=O)OCCCCCCCC(C)C`: “inactive”.
Same read-out and setting: the same measure for `CCCCCCC=O`: “inactive”.
Still for that read-out and setting: the same measure for `O=C1CCCCCCCCCCCN1`: “inactive”; for `CCOC(=O)/C=C\C(=O)OCC`: “inactive”.
For the compound `CCNc1nc(NC(C)(C)C)nc(OC)n1`, the result was inactive.
The same measure, in the same setting: the same measure for `CCc1cccc(C)c1N(C(=O)CS(=O)(=O)O)C(C)COC` (stereo not given): “inactive”.
In the case of `CC/C=C\C/C=C\C/C=C\CCCCCCCC(=O)OC`, the half-maximal activity concentration (AC50) is 30.9 µM (active).
On to `Clc1cc(Cl)c(Cl)c(Cl)c1Cl`, for which the outcome was inactive.
Still for that read-out and setting: the same measure for `c1ccc2c(c1)[nH]c1ccccc12`: “inactive”.
With `COc1ccc(C(=O)/C(Br)=C\C(=O)O)cc1`, the AC50 is 32.5 µM (active) and 32.2 µM (active).
Take `CC1=CC=C(C(C)C)CC1`: the outcome was inactive.
For the compound `Nc1cccc(N)n1`, the outcome was inactive.
Regarding `C=C(C)C(=O)OCCCCCCCCCCCC`, the result was inactive.
On the same count and under the same terms, the same measure for `Cc1ccc([N+](=O)[O-])cc1N`: “inactive”.
The same measure, in the same setting: next, `CC(C)c1cccc(C(C)C)c1N`: “inactive”; `CC(C)CCCCCOC(=O)CS`: “inactive”; `CC1(C)CC(O)CC(C)(C)N1[O]`: “inactive”.
